PubChem BioAssay (Tox21)
Records with an inconclusive call do not appear. Values without a mark were called inactive. Calls of active or inactive are those of the source. Calls follow the shape of the dose curve; as a rule, active = well fitted activation curve with a large enough effect in the signal ratio in the repeat runs (not every such curve was filed as active); inconclusive = weak or mixed curves, or effect the other way; inactive = flat fitted curve, though single readings scatter; the % refers to the signal ratio.

Target: Estrogen receptor beta (Homo sapiens) (UniProt Q92731)
Assay: qHTS assay to identify small molecule agonists of the estrogen receptor beta (ER-beta) signaling pathway (AID 1259377)
Settings: ER-beta-UAS-bla HEK293T, beta-lactamase FRET ratio, 16 h; series mostly up to 92.4 µM; activation: at the top concentration
Excerpt: U.S. Tox21 Program National Center for Advancing Translational Sciences [NCATS] NIH Chemical Genomics Center [NCGC] U.S. Environmental Protection Agency [EPA] National Institutes of Environmental Health Sciences [NIEHS] National Toxicology Program [NTP] U.S. Food and Drug Administration [FDA] Tox21 Assay Overview: Estrogen receptor (ER), a nuclear hormone receptor, plays an important role in development, metabolic homeostasis and reproduction. Two subtypes of ER, ER-alpha and ER-beta, have similar expression patterns with some uniqueness in both types. Endocrine disrupting chemicals (EDCs) and their interactions with steroid hormone receptors like ER causes disruption of normal endocrine function. To identify the compounds that activate ER signaling, an ER beta-UAS-bla GripTite cell line (Life technologies, Madison, WI, USA) containing a beta-lactamase reporter gene under the control of an Upstream Activator Sequence (UAS) was used to screen Tox21 10K compound library.
Tox21 Assay Protocol Summary: ER-beta-UAS-bla HEK293T cells were dispensed at 2,000 cells/5 uL of assay medium containing 2% charcoal stripped FBS per well into black wall/clear-bottom 1536-well plates using a Multidrop Combi (ThermoFisher Scientific, Waltham, MA) dispenser. After the assay plates were incubated at a 37C and 5% CO2 for 6 hr, 23 nL of compounds dissolved in DMSO, positive controls or DMSO only was transferred to the assay plate by a Pintool station (Kalypsys, San Diego, CA). The plates were incubated at 37C and 5% CO2 for 16 hr. Then 1 uL of LiveBLAzerTM B/G FRET substrate was added using a BioRAPTR FRD (Flying Reagent Dispenser, Aurora Discovery, San Diego, CA). After the plates were incubated at room temperature for 2 hours, fluorescence intensity was measured by an Envision plate reader (PerkinElmer, Shelton, CT).
% is scaled to controls: 0 for no effect and ±100 for the full control effect; potency is read from the fitted curve at half-maximal effect.

Estrogen receptor beta (Homo sapiens), sequence (Q92731 whole entry, looked up): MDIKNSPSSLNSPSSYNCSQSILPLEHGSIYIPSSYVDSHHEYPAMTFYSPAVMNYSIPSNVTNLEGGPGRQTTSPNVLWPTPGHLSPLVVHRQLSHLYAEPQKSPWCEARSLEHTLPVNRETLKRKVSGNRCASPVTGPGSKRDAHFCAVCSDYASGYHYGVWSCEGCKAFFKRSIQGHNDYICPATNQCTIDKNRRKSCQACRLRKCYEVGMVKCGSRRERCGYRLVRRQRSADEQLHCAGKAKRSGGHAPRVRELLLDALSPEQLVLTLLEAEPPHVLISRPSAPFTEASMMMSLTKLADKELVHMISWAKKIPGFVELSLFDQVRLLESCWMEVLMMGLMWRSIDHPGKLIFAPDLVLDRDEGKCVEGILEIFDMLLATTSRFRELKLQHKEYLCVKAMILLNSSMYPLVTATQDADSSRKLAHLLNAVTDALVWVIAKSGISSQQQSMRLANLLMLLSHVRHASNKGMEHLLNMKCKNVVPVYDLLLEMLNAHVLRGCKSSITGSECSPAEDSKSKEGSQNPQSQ

Compound	activation	Potency
O=C(O)c1c2ccccc2cc2ccccc12	6.16%	–
C[Si](C)(C)O[Si](C)(C)O[Si](C)(C)C	2.5%	–
CC(C)Cc1nccs1	0.499%	–
C=C[Si]1(C)O[Si](C)(C=C)O[Si](C)(C=C)O[Si](C)(C=C)O1 (stereo not given)	-0.0295%	–
CCCCCCCCCCCCSCCOCCO	-0.888% [at 42.5 µM]	–
COC(=O)c1cc(Cl)ccc1[N+](=O)[O-]	-0.0663%	–
C=Cc1ccc(C=C)cc1	-0.448%	–
CC(=O)Nc1ccn(C2COC(COC(=O)c3ccccc3)O2)c(=O)n1 (stereo not given)	-2.6% [at 42.5 µM]	–
CC(=O)Nc1cccc(N)c1	0.0715%	–
O=C(O)c1ccncc1	0.46%	–
CC(C)(C)c1ccc(CCC=O)cc1	-2.61%	–
C(/C=C/C=C/Nc1ccccc1)=Nc1ccccc1	-1.2%	–
COc1ccc(CN(CCN(C)C)c2ncccn2)cc1	5.82% [at 42.5 µM]	–
CC1(C)[C@@H]2CC[C@]3(C2)[C@@H]1C(=O)CCC3(C)C	3.34%	–
CO[C@@H]1[C@@H](O[C@@H]2O[C@H](C)[C@@H](O[C@H]3C[C@@](C)(O)[C@@H](O)[C@H](C)O3)[C@H](N(C)C)[C@H]2O)[C@@H](CC=O)C[C@@H](C)[C@@H](O[C@@H]2CC[C@H](N(C)C)[C@@H](C)O2)/C=C/C=C/C[C@@H](C)OC(=O)C[C@H]1OC(C)=O	-5.74% [at 42.5 µM]	–
Cc1nc(C)c(C)nc1C	-3.35%	–
CC(=O)CC/C=C(\C)CC/C=C(\C)CC/C=C(\C)CCC=C(C)C	-0.0358% [at 42.5 µM]	–
c1ccc(CCNc2nc(-c3ccccc3)cs2)cc1	1.34% [at 42.5 µM]	–
CC(=O)OCC(=O)[C@@]1(O)CC[C@H]2[C@@H]3CCC4=CC(=O)C=C[C@]4(C)[C@@]3(F)[C@@H](O)C[C@@]21C	1.07% [at 42.5 µM]	–
COc1ccc(/C=C/c2cc(OC)cc(=O)o2)cc1	-0.0464% [at 42.5 µM]	–

Compound	activation	Potency
O=C(OCCOCCOCCOC(=O)c1ccccc1)c1ccccc1	0.222%	–
Cc1ccc(Cl)c(OCC(O)CNC(C)(C)C)c1 (stereo not given)	-0.351% [at 42.5 µM]	–
CCCC1CCCC(=O)O1 (stereo not given)	0.168%	–
C[C@H]1C[C@H]2[C@@H]3CCC4=CC(=O)C=C[C@]4(C)[C@@]3(F)[C@@H](O)C[C@]2(C)[C@@]1(O)C(=O)COP(=O)(O)O	-0.995%	–
O=C(O)c1ccc2c(c1)nc(C(=O)NC1CCN(C3CC3)CC1)n2Cc1cc(-c2ccc(Cl)s2)on1	-4.72% [at 19 µM]	–
CCn1nc(Cc2ccccc2)cc1C1CCN(C[C@H]2C[C@H](N(C)[C@@H](C(=O)O)C(C)C)C[C@@H]2c2cccc(F)c2)CC1	-1.7%	–
Cc1cccc(C)c1NC(=O)CN1CCCC1	3.52% [at 42.5 µM]	–
COc1ccc(/C=C/S(=O)(=O)NC(=O)c2ccc(C)cc2Cl)cc1	-0.807%	–
CCCCCCCCNC	0.3%	–
O=C(Cl)c1cc(Cl)cc(Cl)c1	-0.485%	–
CC(=O)Nc1ccccc1O	-1.95%	–
CC(=O)c1cccnc1	-0.0103%	–
Clc1nc2ccccc2nc1Cl	4.76%	–
Cc1c(-c2cccnc2)c2ccccc2n1CCCCC(=O)O	2.03%	–
COC=O	8.91% [at 8.39 µM]	–
CO[C@@H]1COCC[C@@H]1N[C@@H]1CC[C@@](C(=O)N2CCc3ncc(C(F)(F)F)cc3C2)(C(C)C)C1	-0.55%	–
Oc1ccc(Oc2ccccc2)cc1	–	11.6 µM (active)
CCCCCCOC(=O)c1ccccc1	-5.36%	–
CCC1=C(C)CN(C(=O)NCCc2ccc(S(=O)(=O)NC(=O)NC3CCC(C)CC3)cc2)C1=O (stereo not given)	-2.37% [at 42.5 µM]	–
CC(C)(Cc1c[nH]c2ccccc12)NCC(O)COc1ccccc1C#N (stereo not given)	-5.63% [at 42.5 µM]	–
